CYP2C19 inh = blockers of cytochrome P450 2C19 activity – biochemical, luminescence, ADME assay, primary screen. hit rate 21% among 96,000. CYP2C19 Supersomes, luciferin-H EGE luminescence, 30 min. inhibition, % at 5 µM. P33261;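 active = CYP2C19 inhibition above a set limit at 5 µM in the primary screen, cut at about 50% in these data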
CYP2C9 act = human CYP2C9 activators, primary screen, biochemical, luminescence | recombinant CYP2C9, luciferin-H conversion; active compounds read high; factor 1 = untreated enzyme, 0 = blocked | activation factor at 5 µM | hit rate 1.4% among 96,000;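 active = activation factor of 2 or more for CYP2C9 at a 5 µM dose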
Target sequence (P11712 whole entry, looked up): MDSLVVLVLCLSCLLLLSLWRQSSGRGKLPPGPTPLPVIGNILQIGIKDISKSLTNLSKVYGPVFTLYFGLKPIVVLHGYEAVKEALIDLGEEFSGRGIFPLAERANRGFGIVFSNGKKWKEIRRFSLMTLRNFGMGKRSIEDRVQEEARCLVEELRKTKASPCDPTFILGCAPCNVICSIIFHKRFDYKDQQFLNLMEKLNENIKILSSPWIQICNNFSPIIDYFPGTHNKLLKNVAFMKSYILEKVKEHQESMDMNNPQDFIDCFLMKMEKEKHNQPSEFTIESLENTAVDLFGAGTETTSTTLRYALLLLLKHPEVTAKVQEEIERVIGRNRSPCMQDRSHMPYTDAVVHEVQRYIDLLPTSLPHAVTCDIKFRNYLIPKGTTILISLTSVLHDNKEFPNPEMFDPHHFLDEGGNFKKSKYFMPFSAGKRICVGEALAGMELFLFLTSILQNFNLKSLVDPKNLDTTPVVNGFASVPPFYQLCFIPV
CYP2C19 activ = human CYP2C19 activators, primary screen, biochemical, luminescence; recombinant CYP2C19, luciferin-H EGE luminescence; active compounds read high; 0 = fully inhibited enzyme, 1 = untreated enzyme; activation factor at 5 µM; 96,000 tested, under 10 active; Cytochrome P450 2C19 (Homo sapiens), P33261;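 active = activation factor of at least 2 at 5 µM in the primary screen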
Cav3 T inh = Cav3.2 calcium influx blockers – cell-based, Fluo-4 calcium fluorescence, FDSS, MLSMR library, primary screen; B-score at 10 µM; hit rate 4% among 100,000; AID 449739, 2010; Cav3.2-expressing cells; active compounds read low; Voltage-dependent T-type calcium channel subunit alpha-1H (Homo sapiens), O95180;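 active = single-dose well whose peak fluorescence ratio is a statistical outlier from its plate by either plate-standardised score or position-corrected B-score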
CYP2C9 inh = blockers of cytochrome P450 2C9 activity – biochemical, luminescence, ADME assay, primary screen; inhibition, % at 5 µM; P11712; AID 777, 2007; hit rate 20% among 96,000; CYP2C9 Supersomes, luciferin-H conversion;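 active = blocking of liver enzyme CYP2C9 beyond about 50% at 5 µM, limit read from the data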
Numbers stand for hits. In the library only some 27% were active in any assay of this set; here they are far more common.

For CC(=O)c1c(C)oc2ccc(NS(=O)(=O)c3ccc(O)c(C(=O)O)c3)cc12 the results were CYP2C19 inh 52, CYP2C9 act inactive, CYP2C19 activ inactive, Cav3 T inh inactive and CYP2C9 inh 89.
COc1ccc(NC(=O)CN2CCN(CC(=O)Nc3ccccc3F)CC2)c(OC)c1 was read as CYP2C19 inh 97.5, CYP2C9 act inactive, CYP2C19 activ inactive and CYP2C9 inh 70.9.
Screening COCCn1c(SCC(=O)N2CCCc3ccccc32)nnc1-c1ccco1 returned CYP2C19 inh inactive, CYP2C9 act inactive, CYP2C19 activ inactive, Cav3 T inh inactive and CYP2C9 inh inactive.
For N#Cc1ccsc1NC(=O)CN1CCCCCC1 the results were CYP2C19 inh 50.1, CYP2C9 act inactive, CYP2C19 activ inactive, Cav3 T inh inactive and CYP2C9 inh inactive.
COc1ccc(C(=O)COC(=O)CCn2nnc(-c3cccc(O)c3OC)n2)cc1 was read as CYP2C19 inh inactive, CYP2C9 act inactive, CYP2C19 activ inactive, Cav3 T inh inactive and CYP2C9 inh inactive.
COc1ccc(CNS(=O)(=O)c2ccccc2Br)cc1 was read as Cav3 T inh inactive.
Screening O=c1c(-c2ccc(O)cc2)coc2cc(O)ccc12 returned Cav3 T inh inactive.
Screening CC(=O)c1ccc2c3c(ccc(O)c13)CC2 returned CYP2C19 inh inactive, CYP2C9 act 2.4, CYP2C19 activ inactive, Cav3 T inh inactive and CYP2C9 inh inactive.
Screening COc1ccc(NC(=O)CN(C2CCCCC2)S(C)(=O)=O)cc1OC returned CYP2C19 inh 50.5, CYP2C9 act inactive, CYP2C19 activ inactive, Cav3 T inh inactive and CYP2C9 inh inactive.
For Cc1nc(SCC(=O)Nc2ccc(C)c(F)c2)c2oc3ccccc3c2n1 the results were CYP2C19 inh 79, CYP2C9 act inactive, CYP2C19 activ inactive, Cav3 T inh inactive and CYP2C9 inh 93.
For CS(=O)(=O)N(CC(=O)N1CCOCC1)Cc1ccccc1 the results were CYP2C19 inh inactive, CYP2C9 act inactive, CYP2C19 activ inactive, Cav3 T inh inactive and CYP2C9 inh inactive.
`COC(=O)CC1SC(=O)NC1=Nc1ccc(C)cc1` (stereo unspecified) gave CYP2C19 inh 75.4, CYP2C9 act inactive, CYP2C19 activ inactive, Cav3 T inh inactive and CYP2C9 inh inactive.
`O=C(OCC(=O)N1CCCCCC1)c1cccs1` gave CYP2C19 inh inactive, CYP2C9 act inactive, CYP2C19 activ inactive, Cav3 T inh inactive and CYP2C9 inh inactive.
`C/C=C(\C)C(=O)OC1c2c(ccc3ccc(=O)oc23)OC(C)(C)C1OC(C)=O` (stereo unspecified) gave Cav3 T inh inactive.
Screening CCn1c(C(=O)N2CCCC(C(=O)NCCc3ccc(C)cc3)C2)cc2sccc21 (stereo unspecified) returned CYP2C19 inh inactive, CYP2C9 act inactive, CYP2C19 activ inactive, Cav3 T inh inactive and CYP2C9 inh 50.
For COc1ccc(-c2nnc(SC(C)C(=O)Nc3nccs3)n2Cc2ccccc2)cc1OC (stereo unspecified) the results were CYP2C19 inh inactive, CYP2C9 act inactive, CYP2C19 activ inactive, Cav3 T inh inactive and CYP2C9 inh 56.
Cc1cc(Cl)ccc1OCC(=O)OC(C)C(=O)N(C)C (stereo unspecified) was read as CYP2C19 inh 69.3, CYP2C9 act inactive, CYP2C19 activ inactive, Cav3 T inh inactive and CYP2C9 inh inactive.
For O=C1NCCN1Cc1ccc(F)cc1 the results were CYP2C19 inh inactive, CYP2C9 act inactive, CYP2C19 activ inactive, Cav3 T inh inactive and CYP2C9 inh inactive.
`Cc1cc2n(c(=O)c1C#N)CCCN2c1ccccc1` gave Cav3 T inh inactive.
For O=C(CSc1ccc(Cl)cc1)N1CCC(c2nc3ccccc3s2)CC1 the results were CYP2C19 inh inactive, CYP2C9 act inactive, CYP2C19 activ inactive, Cav3 T inh inactive and CYP2C9 inh 54.
`CC1CCC(C(=O)NC(C(=O)NCc2cccnc2)C(C)C)CC1` (stereo unspecified) gave CYP2C19 inh inactive, CYP2C9 act inactive, CYP2C19 activ inactive, Cav3 T inh inactive and CYP2C9 inh 66.
For Cn1c(=O)c(=O)n(C)c2cc(S(=O)(=O)N3CCc4ccccc43)ccc21 the results were CYP2C19 inh inactive, CYP2C9 act inactive, CYP2C19 activ inactive, Cav3 T inh inactive and CYP2C9 inh 54.
Cc1cc(NC(=O)CSc2nc(-c3ccc(Cl)cc3)cs2)no1 was read as Cav3 T inh inactive.
`O=C(CSc1ncn[nH]1)Nc1nc(-c2ccccc2)cs1` gave CYP2C19 inh 64, CYP2C9 act inactive, CYP2C19 activ inactive, Cav3 T inh inactive and CYP2C9 inh inactive.
COc1ccc(OCCC(=O)N2CCCCC2)cc1 was read as CYP2C19 inh 85.3, CYP2C9 act inactive, CYP2C19 activ inactive and CYP2C9 inh inactive.
`CCCOc1ccc(N2C(=O)CC(N3CCC(O)(c4cccc(C(F)(F)F)c4)CC3)C2=O)cc1` (stereo unspecified) gave CYP2C19 inh inactive, CYP2C9 act inactive, CYP2C19 activ inactive and CYP2C9 inh inactive.
For COC(=O)c1ccc(CNC(=O)CSc2nnc(COc3ccccc3)n2C)o1 the results were CYP2C19 inh inactive, CYP2C9 act inactive, CYP2C19 activ inactive, Cav3 T inh inactive and CYP2C9 inh inactive.
For CCOc1cc(/C=C2/SC(=O)N(CC(=O)N3CCc4ccccc4C3)C2=O)ccc1OCC(=O)O the results were CYP2C19 inh inactive, CYP2C9 act inactive, CYP2C19 activ inactive, Cav3 T inh inactive and CYP2C9 inh inactive.
Screening CC(=O)c1ccc(NC(=O)CCNS(=O)(=O)c2cccc3nonc23)cc1 returned CYP2C19 inh inactive, CYP2C9 act inactive, CYP2C19 activ inactive, Cav3 T inh inactive and CYP2C9 inh inactive.
Screening Cc1cc(NC(=O)CSc2nnc(-c3ccc4c(c3)OCCO4)o2)no1 returned CYP2C19 inh inactive, CYP2C9 act inactive, CYP2C19 activ inactive, Cav3 T inh inactive and CYP2C9 inh inactive.
`O=C(c1cccc(S(=O)(=O)N2CCCC2)c1)c1cccc(S(=O)(=O)N2CCCC2)c1` gave CYP2C19 inh inactive, CYP2C9 act inactive, CYP2C19 activ inactive, Cav3 T inh inactive and CYP2C9 inh inactive.
Screening COC(=O)[C@@H](NC(=O)NCc1ccco1)C(C)C returned CYP2C19 inh inactive, CYP2C9 act inactive, CYP2C19 activ inactive, Cav3 T inh inactive and CYP2C9 inh inactive.
COc1ccc(OC)c(C2=NO[C@@H]3C(=O)N(c4cc(Cl)ccc4OC)C(=O)[C@H]23)c1 was read as CYP2C19 inh 62, CYP2C9 act inactive, CYP2C19 activ inactive, Cav3 T inh inactive and CYP2C9 inh inactive.
For CCc1ccc(NC(=O)c2ccc3c(c2)C(=O)N(CCOC)C3Nc2ccc(CC)cc2)cc1 (stereo unspecified) the results were Cav3 T inh inactive.
C#CCOC(=O)Nc1ccc(=O)n(Cc2c(Cl)cccc2Cl)c1 was read as CYP2C19 inh 54, CYP2C9 act inactive, CYP2C19 activ inactive, Cav3 T inh inactive and CYP2C9 inh 69.
